Screens deposited in PubChem by several laboratories.
AMPAR-TARP mod: modulators of GluA2-stargazin AMPA receptor complexes, primary screen, cell-based, membrane potential dye; AID 1259245, 2017; HEK293 GluA2+stargazin, membrane potential dye (FDSS), glutamate EC50; hits were called plate by plate, in both directions; calls only at 30 µM; Voltage-dependent calcium channel gamma-2 subunit (Mus musculus) + Glutamate receptor 2 …; 40,000 tested, 3.5% active;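 active = any of four per-well response measures lying three or more SD from its plate-wide compound average, in either direction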
GIRK2 act: activators of NPY4-receptor-primed GIRK2 channels, summary, cell-based, HEK293, thallium flux | activation (% efficacy), % for hits at 37.5 µM | HEK293 GIRK2/NPY4 cells, thallium flux fluorescence | 34,000 tested, under 10 active | AID 1259324, 2017 | G protein-activated inward rectifier potassium channel 2 (Homo sapiens), P48051;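 active = primary screen hit, no activity in plain HEK293 cells, and in GIRK2-only cells above 5% efficacy rising with concentration; inactive = the rest, including fluorescent compounds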;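 note: efficacy is normalized control-subtracted fluorescence 15 s after thallium addition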
Target sequence (P48051 whole entry, looked up): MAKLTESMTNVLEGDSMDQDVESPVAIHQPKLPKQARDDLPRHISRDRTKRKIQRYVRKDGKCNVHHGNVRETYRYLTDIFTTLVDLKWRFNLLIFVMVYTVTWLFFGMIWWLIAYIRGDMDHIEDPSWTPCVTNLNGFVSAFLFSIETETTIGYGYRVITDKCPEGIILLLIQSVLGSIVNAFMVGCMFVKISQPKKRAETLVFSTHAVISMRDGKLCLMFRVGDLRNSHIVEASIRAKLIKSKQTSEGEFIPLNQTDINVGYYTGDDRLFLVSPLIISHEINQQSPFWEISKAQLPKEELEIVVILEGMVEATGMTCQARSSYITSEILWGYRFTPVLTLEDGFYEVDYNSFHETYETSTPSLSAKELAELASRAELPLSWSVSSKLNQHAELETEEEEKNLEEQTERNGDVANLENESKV
* = called active by the depositor; i = inactive; . = not tested or not shown; + = active, no number; ! = repeats disagree. This is one part of a sample in which hits are shown more often than they occur.

SMILES	AMPAR-TARP mod	GIRK2 act
Cc1ccc(-n2c3c(cc(C(=O)Nc4ccc5c(c4)OCCO5)c2=O)C(=O)CCC3)cc1	i	.
CCCCN1CC(c2nc3ccccc3n2Cc2ccc(Cl)cc2)CC1=O (centres undefined)	i	.
CCOCCCNC(=O)c1cccc(-n2c(=S)[nH]c3cc(Cl)ccc3c2=O)c1	i	i
COc1cccc2cc(-c3nnc(NC(=O)c4ccccc4)o3)oc12	i	.
O=C(CCc1csc(NS(=O)(=O)c2ccccc2)n1)Nc1ccc(OC(F)(F)F)cc1	i	i
CCCCn1c(SCc2nc(-c3ccc(Cl)cc3)no2)nc2ccsc2c1=O	+	i
CCN1CCN(C(=O)c2c(C(F)(F)F)nn(C3CCN(C)CC3)c2C)CC1	i	i
CNC(=O)CSc1nc(-c2ccccc2)c(NC(=O)CCc2ccccc2)s1	+	i
O=C(CC1Nc2cccc3cccc(c23)NC1=O)Nc1cccc(C(F)(F)F)c1 (centres undefined)	+	.
COc1ccc(S(=O)(=O)CC(=O)Nc2ccccc2Oc2ccccc2)cc1	+	i
CCC(=O)Nc1ccc(Cl)c(NC(=S)NC(=O)c2ccc(F)cc2Cl)c1	i	.
Cc1nc(NCC2CCCO2)nc(Nc2ccc(F)cc2)c1[N+](=O)[O-] (centres undefined)	i	i
Cc1cc2nc(N(CCN3CCOCC3)C(=O)c3ccco3)sc2cc1C	i	i
CCc1nc2ccccc2n1Cc1ccccc1OC	i	i
CCOc1ccc(C(=O)Nc2nnc(-c3cc(C)n(C)n3)o2)cc1	i	i
COc1ccc(Br)cc1S(=O)(=O)Nc1cc(Cl)ccc1O	+	i
Cc1cccc(Nc2ccc(N3CCN(C(=O)Cc4c[nH]c5ccccc45)CC3)nn2)n1	+	i
O=S(=O)(NCC(O)(c1cccs1)C1CC1)c1cc(Cl)ccc1Cl (centres undefined)	i	i
COc1ccccc1OCC(O)CN1CCN(CCO)CC1 (centres undefined)	i	i
COc1cc(C(=O)Nc2nnc(-c3ccc(C)cc3C)o2)cc(OC)c1OC	i	.
COc1ccc(C(=O)Nc2cc(C)nn2C2CCS(=O)(=O)C2)cc1 (centres undefined)	i	i
COc1ccc(Br)cc1S(=O)(=O)N1CCCCC1C (centres undefined)	i	.
Cc1ccc(S(=O)(=O)N2CCCc3cc(NC(=O)Oc4ccccc4)ccc32)cc1	+	.
Cc1cc(Nc2ccc(Cl)cc2)nc(-n2cc([N+](=O)[O-])cn2)n1	+	i
CCOc1ccc(NC(=O)CSc2ccc(NC(=O)c3cccs3)nn2)cc1	i	i
SMILES	AMPAR-TARP mod	GIRK2 act
COc1ccc(-c2nnc3ccc(OCCNC(=O)c4ccccc4Cl)nn23)cc1	i	i
COc1ccc(CCNC(=O)C(=O)c2cn(CC(=O)N3CCOCC3)c3ccccc23)cc1	+	.
Cc1ccc(Cl)cc1N1CCN(C(=O)Cn2c(-c3cnccn3)nc3ccccc32)CC1	+	i
CCOC(=O)Nc1sc(-c2ccccc2)cc1C(N)=O	i	i
CCN(CC)CCNC(=O)C(=O)Nc1c2c(nn1C(C)(C)C)CSC2	i	i
CCC(=O)N(CCC1(c2ccc(OC)cc2)CCOC(C)(C)C1)Cc1ccc(Cl)cc1 (centres undefined)	+	.
COc1cccc(N2CC(c3nc4ccccc4n3CC(=O)N3CCOCC3)CC2=O)c1 (centres undefined)	i	i
N=c1c(C(=O)NC2CCCC2)cc2c(=O)n3ccccc3nc2n1C1CCCC1	+	i
Cn1c(=O)c2cc(C(=O)NCC(O)CO)sc2n(C)c1=O (centres undefined)	i	i
CN(C)CCNC(=O)c1ccc(Oc2ncccn2)cc1	i	i
CC1(C)C(=O)NCCN1C(=O)c1ccco1	+	i
COc1ccc(C(=O)Nc2cc3c4c(c2)CCC(=O)N4CCC3)cc1	i	i
CCCc1ccc(S(=O)(=O)Nc2ccc3c(c2)N(S(=O)(=O)CC)CCC3)cc1	i	.
Cc1cc(=O)[nH]c(-n2nc(C3CC3)cc2NC(=O)CSCc2ccccc2)n1	i	i
COC(=O)c1scc(-c2ccccc2)c1S(=O)(=O)Nc1ccccc1OC	i	.
O=C(CN1C(=O)c2ccccc2C1=O)Nc1ccc(N2CCCCS2(=O)=O)cc1	i	.
COc1ccc(-c2c(C(F)(F)F)oc3cc(OC(=O)N4CCOCC4)ccc3c2=O)cc1	i	.
O=C(NCc1ccccc1Cl)C(=O)NCC1CCN(C(=O)Oc2ccccc2)CC1	i	i
COC(=O)Nc1ccc(N2CCCC2=O)cc1	i	i
COC(=O)NCC1(c2ccc(OC)cc2)CCCC1	i	i
Cc1cc(-c2nnc(NC(=O)c3ccc(Cl)cc3)o2)nn1C	+	i
O=C(NCC1(O)CCOCC1)C(=O)Nc1ccc(F)c(F)c1	+	i
CCOc1ccc(CNC(=O)c2sc(-n3cccc3)nc2C(C)C)cc1	i	i
Cc1cc(C)n(-c2nc3c(c(=O)n2CC(=O)NCc2ccco2)CCCC3)n1	+	i
COc1cc(C(=O)Oc2ccc3c(c2)O/C(=C\c2cccs2)C3=O)cc(OC)c1OC	i	.
SMILES	AMPAR-TARP mod	GIRK2 act
COc1cc(/C=C2\SC(=S)N(c3cccc(C(C)=O)c3)C2=O)cc(OC)c1OC	i	.
Cc1ccc(C)c(NC(=O)Cn2c(=O)c(CNc3ccccc3)cc3cc4c(cc32)OCCO4)c1	+	i
COc1nn(C)cc1C(=O)NCC1(O)CCOCC1	.	i
CC(=O)Nc1ccc(NC(=O)CSc2nc(=O)n(CCCO)c3c2CCCC3)cc1	i	i
O=c1c2c3c(sc2ncn1/N=C/c1cccnc1)CCC3	+	.
CCCC(=O)NCCOc1ccc2nnc(-c3ccc(OC)c(OC)c3)n2n1	+	i
Cc1cc(C(F)F)n2ncc(C(=O)NC3CCCCCC3)c2n1	i	.
O=C(NCc1cccs1)c1coc(NC(=O)c2ccco2)n1	+	i
Cc1ccccc1-c1ccc(N2CCN(C(=O)Nc3ccc(F)cc3)CC2)nn1	i	.
COC(=O)NCC1CCN(C(=O)c2cc3ccccc3o2)CC1	i	i
O=C(NCC1(O)CCOCC1)C(=O)Nc1ccc2c(c1)OCCO2	i	i
O=C(c1ccc2c(c1)OCCO2)N(Cc1ccncc1)c1nc2c(F)cccc2s1	i	i
Cn1c(=O)c2c(nc(N3CCOCC3)n2CCSc2ncccn2)n(C)c1=O	+	.
Cc1ccccc1Nc1nnc(CC(=O)NCc2cccc(C(F)(F)F)c2)s1	.	i
COc1cn(CC(=O)Nc2ccc(OC(F)(F)F)cc2)c(CSc2ccccc2)cc1=O	i	.
Fc1ccccc1Nc1nc(N2CCOCC2)c2ccccc2n1	+	.
Cc1cc(C)c2c(n1)sc1c(=O)n(CC(=O)Nc3ccc(Cl)cc3)cnc12	i	i
CSc1ccccc1NC(=O)c1ccc(=O)n(Cc2cc(C)ccc2C)c1	+	i
